Test results taken from paper PMC4336329 (PLoS ONE, 2015).
Out of some 310,000 compounds screened, about 14,000 (4.5%) showed an effect of 50% or more. The effect is printed as a negative number. Many of the other results were omitted from the sample, so strong results are more common in it than they were.
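Note: peak tail current of the secondary pulse compared with the same well before compound.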

The compounds below were run against human ether-à-go-go-related gene (hERG) potassium channel (human, UniProt Q12809) (assay: primary screen, population patch clamp on CHO cells stably expressing hERG; higher = less effect of the substance).
Sequence of human ether-à-go-go-related gene (hERG) potassium channel (Q12809 whole entry, looked up): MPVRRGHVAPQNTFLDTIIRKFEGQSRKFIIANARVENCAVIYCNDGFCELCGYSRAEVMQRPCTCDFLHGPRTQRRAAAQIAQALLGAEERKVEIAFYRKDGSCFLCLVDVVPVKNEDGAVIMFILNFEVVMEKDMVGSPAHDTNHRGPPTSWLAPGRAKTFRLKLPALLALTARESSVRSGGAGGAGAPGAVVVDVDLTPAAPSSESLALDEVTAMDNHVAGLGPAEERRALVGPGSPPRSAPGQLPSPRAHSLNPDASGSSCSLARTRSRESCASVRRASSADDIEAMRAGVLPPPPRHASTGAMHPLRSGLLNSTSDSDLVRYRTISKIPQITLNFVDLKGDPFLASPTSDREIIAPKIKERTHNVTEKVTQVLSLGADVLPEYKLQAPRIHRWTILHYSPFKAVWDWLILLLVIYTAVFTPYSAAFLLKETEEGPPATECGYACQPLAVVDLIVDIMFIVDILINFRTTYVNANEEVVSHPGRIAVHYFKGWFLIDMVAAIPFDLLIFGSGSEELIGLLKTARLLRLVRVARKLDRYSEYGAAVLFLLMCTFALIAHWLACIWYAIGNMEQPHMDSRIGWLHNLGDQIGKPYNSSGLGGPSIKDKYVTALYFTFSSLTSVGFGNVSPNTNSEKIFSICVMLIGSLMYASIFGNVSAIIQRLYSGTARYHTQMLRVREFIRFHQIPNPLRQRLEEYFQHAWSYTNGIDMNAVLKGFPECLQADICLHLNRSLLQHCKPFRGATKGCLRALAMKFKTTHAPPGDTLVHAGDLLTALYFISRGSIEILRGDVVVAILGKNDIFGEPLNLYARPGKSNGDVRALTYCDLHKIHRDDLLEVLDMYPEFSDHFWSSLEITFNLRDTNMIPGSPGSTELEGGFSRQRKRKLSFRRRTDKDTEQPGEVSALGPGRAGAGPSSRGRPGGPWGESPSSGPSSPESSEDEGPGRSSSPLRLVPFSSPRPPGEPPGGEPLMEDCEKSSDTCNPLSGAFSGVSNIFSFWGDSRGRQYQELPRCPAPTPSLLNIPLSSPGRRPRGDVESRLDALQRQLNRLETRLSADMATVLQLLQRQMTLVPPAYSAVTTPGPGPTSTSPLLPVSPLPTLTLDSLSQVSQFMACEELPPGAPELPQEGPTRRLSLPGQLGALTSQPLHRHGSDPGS
In the case of `O=C(COc1ncnc2sccc12)Nc1cccc(S(=O)(=O)N2CCOCC2)c1`, the “hERG current change (%, negative = inhibition) at 10uM” value is reported as -2.77%. In the case of `C#CCOCCOCCOCCNc1nc(N2CCN(C(=O)CCCCCCCCCCNC(=O)[C@H](CO)n3cc(CCCSC)nn3)CC2)nc(N2CCN(C(=O)CCCCCCCCCCNC(=O)[C@H](CO)n3cc(CCCSC)nn3)CC2)n1`, the “hERG current change (%, negative = inhibition) at 10uM” value is reported as 4.57%. With `Cc1ccc(Cl)cc1N1CCN(CC(=O)Nc2ccc(CN3CCCCC3)cc2)CC1.Cl` the “hERG current change (%, negative = inhibition) at 10uM” value was -71.1%. With `O=C(CSc1nnc2ccc(-c3cccnc3)nn12)Nc1ccc(F)cc1` the “hERG current change (%, negative = inhibition) at 10uM” value was -63%. For `Cl.Fc1ccc(CCNCc2ccccc2Cl)cc1`, the “hERG current change (%, negative = inhibition) at 10uM” value was 1.24%. With `O=C(COC(=O)c1cccnc1)c1ccc(Cl)cc1` the “hERG current change (%, negative = inhibition) at 10uM” value was 4.51%. With `O=C(NCC1CCCN(Cc2ccccc2F)C1)c1cccc(C(F)(F)F)c1` (stereo not drawn) the “hERG current change (%, negative = inhibition) at 10uM” value was -52.1%. `COc1ccc(/C=C/CN2CCC(n3nccc3NC(=O)C3CC3)CC2)cc1` was tested, and the “hERG current change (%, negative = inhibition) at 10uM” value was -72.7%. For `O=C1CN(C(=O)CN2CCCC2)C(c2ccccc2)c2cc(Br)ccc2N1` (stereo not drawn), the “hERG current change (%, negative = inhibition) at 10uM” value was -46.6%. `Cc1cc(C)cc(NC(=O)c2ccc(CSc3nnnn3C)cc2)c1` was tested, and the “hERG current change (%, negative = inhibition) at 10uM” value was -24%. In the case of `COc1cc(C(C)=O)ccc1OCC(=O)Nc1ccc2nc(C)sc2c1`, the “hERG current change (%, negative = inhibition) at 10uM” value is reported as 13.4%. `COc1ccc(C)cc1NC(=O)c1cccc(-c2ccc(OC(C)=O)cc2)c1` was tested, and the “hERG current change (%, negative = inhibition) at 10uM” value was 28.5%. In the case of `COc1ccccc1OC(C)C(=O)N1CC(=O)Nc2ccccc21` (stereo not drawn), the “hERG current change (%, negative = inhibition) at 10uM” value is reported as 15.8%. For `O=C1CCN(Cc2ccc(Br)cc2)CCN1[C@H](CO)c1ccccc1`, the “hERG current change (%, negative = inhibition) at 10uM” value was -3.45%. `CC(C)c1nc2oc3c(NCC4CCCO4)ncnc3c2c2c1CCC2` (stereo not drawn) was tested, and the “hERG current change (%, negative = inhibition) at 10uM” value was -27.4%. `CCC(=O)N/N=C/c1ccc(OS(=O)(=O)c2ccccc2)cc1` was tested, and the “hERG current change (%, negative = inhibition) at 10uM” value was -17.5%. For `CN(CC(=O)Nc1cccc(F)c1)C(=O)c1ccc(N2CCCCCC2)c([N+](=O)[O-])c1`, the “hERG current change (%, negative = inhibition) at 10uM” value was 17.9%. `COCCCN(C(=S)Nc1cccc(Cl)c1)C(C)c1ccncc1` (stereo not drawn) was tested, and the “hERG current change (%, negative = inhibition) at 10uM” value was -17.3%. For `COc1ccccc1N1CCN(CCCCNC(=O)c2ccc3ccccc3c2)CC1.Cl`, the “hERG current change (%, negative = inhibition) at 10uM” value was -79.6%. For `COc1ccc(OCCOC(=O)C(C)NS(=O)(=O)c2ccc(NC(C)=O)cc2)cc1` (stereo not drawn), the “hERG current change (%, negative = inhibition) at 10uM” value was -7.73%. In the case of `O=C(CN1CCN(c2ccccn2)CC1)Nc1ccccc1Br`, the “hERG current change (%, negative = inhibition) at 10uM” value is reported as -31.6%. For `CN1CCN(c2nc(Nc3ccccc3)nc(N)c2[N+](=O)[O-])CC1`, the “hERG current change (%, negative = inhibition) at 10uM” value was -40.6%. With `O=S(=O)(NC(=S)NC1CCCCC1)c1ccc(Br)cc1` the “hERG current change (%, negative = inhibition) at 10uM” value was 9.58%. `N#Cc1nc(-c2ccccc2Cl)oc1N1CCN(C(=O)c2ccco2)CC1` was tested, and the “hERG current change (%, negative = inhibition) at 10uM” value was -9.47%. `COc1cc(OC)cc(-c2c(C#Cc3ccsc3)c3cc(-c4ccc5c(c4)OCCO5)ccc3n2C)c1` was tested, and the “hERG current change (%, negative = inhibition) at 10uM” value was 7.37%. In the case of `OCCC1CN(CC2CC2)CCN1Cc1ccc(F)c(F)c1` (stereo not drawn), the “hERG current change (%, negative = inhibition) at 10uM” value is reported as -25.5%. `O=c1c2cc(NC(=S)NC3CC3)ccc2nc2n1CCCCC2` was tested, and the “hERG current change (%, negative = inhibition) at 10uM” value was 0.786%. With `O=c1[nH]c2ccccc2n2c(C(F)(F)F)nnc12` the “hERG current change (%, negative = inhibition) at 10uM” value was 14%. `C=C1C(=O)O[C@@H]2C[C@@H](C)[C@@H]3C=CC(=O)[C@@]3(C)[C@@H](OC(=O)CC(=O)O[C@H]3[C@@H]4C(=C)C(=O)O[C@@H]4C[C@@H](C)[C@@H]4C=CC(=O)[C@]43C)[C@H]12` was tested, and the “hERG current change (%, negative = inhibition) at 10uM” value was -38.6%. With `COCC(=O)Nc1ccc(C(C)C)cc1` the “hERG current change (%, negative = inhibition) at 10uM” value was -1.68%. `CCCc1cc(=O)oc2cc(C)cc(OCC(=O)NC3CCN(Cc4ccccc4)CC3)c12` was tested, and the “hERG current change (%, negative = inhibition) at 10uM” value was -10.3%. `COc1ccc(Nc2nc(N)nc(CN3CCC(C)CC3)n2)cc1` was tested, and the “hERG current change (%, negative = inhibition) at 10uM” value was -75.4%. For `CCOC(=O)N1CCN(CC(=O)Nc2cc3c(cc2C(C)=O)OCO3)CC1`, the “hERG current change (%, negative = inhibition) at 10uM” value was -1.3%. In the case of `CCOC(=O)c1c(CN2CCOCC2)n(-c2ccccc2)c2cc(Br)c(O)c(CN(C)C)c12`, the “hERG current change (%, negative = inhibition) at 10uM” value is reported as -42.3%. `O=C(CSCc1ccccc1)Nc1ccccc1` was tested, and the “hERG current change (%, negative = inhibition) at 10uM” value was 8.79%. In the case of `Nc1c([N+](=O)[O-])c(=O)oc2ccccc12`, the “hERG current change (%, negative = inhibition) at 10uM” value is reported as 19.1%. With `COc1cccc(NC(=S)NC2CC3CCCC(C2)N3C2CCCC2)c1` (stereo not drawn) the “hERG current change (%, negative = inhibition) at 10uM” value was -33.6%. With `O=C(Nc1ccc(F)cc1)C(c1ccccc1)N1CCN(S(=O)(=O)c2ccccc2)CC1` (stereo not drawn) the “hERG current change (%, negative = inhibition) at 10uM” value was -5.63%. For `S=C(Nc1ccc(Cl)cc1)NC1CC2CCC(C1)N2Cc1ccccc1` (stereo not drawn), the “hERG current change (%, negative = inhibition) at 10uM” value was -66.1%. For `O=C(Nc1ccccc1)C1=C[C@@H](c2coc3ccccc3c2=O)C[C@@H](OCCCCO)O1`, the “hERG current change (%, negative = inhibition) at 10uM” value was -41.1%. For `CN(C(=O)c1cccc(N2C(=O)C3C4C=CC(C4)C3C2=O)c1)C1CCCCC1` (stereo not drawn), the “hERG current change (%, negative = inhibition) at 10uM” value was 0.921%. With `COc1ccc(C(Nc2cccc([N+](=O)[O-])c2)P(=O)(OC(C)C)OC(C)C)cc1` (stereo not drawn) the “hERG current change (%, negative = inhibition) at 10uM” value was -31.5%. With `Cc1cc(C)c(NC(=O)Cn2cc3c(n2)CCCC3)c(C)c1` the “hERG current change (%, negative = inhibition) at 10uM” value was 10.4%. In the case of `N#Cc1nc(COc2ccc(F)cc2)oc1NCCCn1ccnc1`, the “hERG current change (%, negative = inhibition) at 10uM” value is reported as -64.2%. In the case of `CN(Cc1nc2ccccc2c(=O)[nH]1)C(=O)c1ccccc1OCc1ccc(Cl)cc1`, the “hERG current change (%, negative = inhibition) at 10uM” value is reported as -58.2%. `Cc1ccc2c(c1)nnn2C1CCN(CC(=O)N2CCN(c3ccc(F)cc3)CC2)CC1` was tested, and the “hERG current change (%, negative = inhibition) at 10uM” value was -70.3%. With `CC(=O)c1ccc(OCC(O)CN2CCc3ccccc3C2)cc1.Cl` (stereo not drawn) the “hERG current change (%, negative = inhibition) at 10uM” value was -41.9%. With `CN(C)CCOc1cc(Cl)cc(Cl)c1` the “hERG current change (%, negative = inhibition) at 10uM” value was 7.27%. With `CC(C)N(C(=O)COC(=O)c1ccccc1C(=O)N1CCN(c2ccc(F)cc2)CC1)C(C)C` the “hERG current change (%, negative = inhibition) at 10uM” value was -55.9%. `O=C(NC(=S)NCCc1ccccn1)c1ccco1` was tested, and the “hERG current change (%, negative = inhibition) at 10uM” value was 17.4%. In the case of `CCN1CCC(NC(=O)Nc2cc(Cl)ccc2OC)CC1`, the “hERG current change (%, negative = inhibition) at 10uM” value is reported as -2.83%. In the case of `CCOC(=O)CNC(=O)c1cnc(Nc2ccccc2OC)c2ccccc12`, the “hERG current change (%, negative = inhibition) at 10uM” value is reported as 5.33%. For `CCOC(=O)C1(Cc2cccc(OC)c2)CCN(Cc2ccc(OC)c(OC)c2)CC1`, the “hERG current change (%, negative = inhibition) at 10uM” value was -68.8%. For `CCn1cc(CN2CCCC(CO)(Cc3ccc(F)cc3)C2)c2ccccc21` (stereo not drawn), the “hERG current change (%, negative = inhibition) at 10uM” value was -32%.
